The compounds below were run on AKT2. Settings: Compound Concentration (nM):1000.
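Further: KINOMEscan scanMAX binding as percent activity remaining versus control; lower means stronger binding.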

Structure (SMILES) | Percent Control [%]
COc1ccccc1-c1cc(/C=C2\C(=O)Nc3ncc(Br)cc32)cc(Br)c1O [GW442130X] | 100
NS(=O)(=O)c1ccc(N/N=C2\C(=O)Nc3ccc(C(=O)NCc4ccncc4)cc32)cc1 [GW300657X] | 100
Cl.O=C(O[C@H]1CN[C@H](C#Cc2cc3ncnc(Nc4ccc5c(cnn5Cc5ccccc5)c4)c3s2)C1)N1CCOCC1 [GSK200398A] | 100
Cl.O=S1CCN(Cc2ccc(-c3ccc4ncnc(Nc5ccc(OCc6ccccc6)c(F)c5)c4c3)o2)CC1 [GW576924A] | 100
Cl.c1ccc(Cc2nc3ccc(Nc4ncnc5ccccc45)cc3[nH]2)cc1 [GR269666A] | 100
COc1cccc(-c2c[nH]c3c(N/N=C/c4ccncc4)ncnc23)c1 [GW814408X] | 100
Cl.O=C(Nc1ccc(Oc2ccc3[nH]c(NC(=O)c4ccccc4)nc3c2)cc1)Nc1cc(C(F)(F)F)ccc1F [GW709042A] | 100
CCn1c(-c2nonc2N)nc2c(C#CC(C)(C)O)nc(OCCNC)cc21.Cl [GSK949675] | 3.1
CN(C)c1cc2c(Nc3ccc4c(cnn4Cc4ccccc4)c3)ncnc2cn1 [GW282974X] | 100
C[C@@H](Oc1cc(-n2cnc3ccc(OC4CCN(C)CC4)cc32)sc1C(N)=O)c1ccccc1Cl [GSK579289A] | 100
CCc1ccc(Oc2nccc(-c3c(-c4ccc(F)cc4)ncn3C3CCNCC3)n2)cc1 [SB-242719] | 100
NS(=O)(=O)c1ccc(N/N=C2\C(=O)Nc3ccc(-c4cnco4)cc32)cc1 [GW276655] | 65
COc1cc(C)c(N(C)C(=O)CN(C)C)cc1Nc1nc(Nc2cccc(F)c2C(N)=O)c2cc[nH]c2n1 [GSK2219385] | 85
COc1ccc2[nH]c3c4[nH]c5ccc(OC)cc5c4c4c(c3c2c1)C(=O)NC4=O [GW296115X] | 84
COc1cc(C=NNc2ncnc3c2cnn3-c2ccccc2)ccc1O [GW513184X] | 100
NS(=O)(=O)c1ccc(N/N=C2\C(=O)Nc3ccc(Cl)cc32)cc1 [GW280670X] | 100
COc1cc(N2CCN(C(C)C)CC2)ccc1Nc1nc(Nc2ccc(F)cc2C(=O)NC[C@@H](O)CO)c2cc[nH]c2n1 [GSK1392956A] | 100
Cc1cc(O)cc(C)c1/C=C/c1cncc(C(N)=O)c1 [GW435821X] | 100
COC(=O)Nc1nc2ccc(Oc3ccc(NC(=O)Nc4cc(C(F)(F)F)ccc4F)cc3)cc2s1.Cl [GW693917A] | 100
CC(C)COC(=O)c1ccc2c(c1)/C(=C/Nc1ccc(S(N)(=O)=O)cc1)C(=O)N2 [GW416981X] | 100
CCS(=O)(=O)c1ccc(OC)c(Nc2ncc(-c3cccc(OC)c3)o2)c1 [GW580509X] | 100
COc1cccc(-n2ncc3c(N/N=C/c4ccncc4)ncnc32)c1 [GW784752X] | 100
COc1ccc2c(-c3ccnc(Nc4cccc(OC(F)(F)F)c4)n3)cnn2n1 [GW810372X] | 100
O=C1Nc2ccc(C(=O)c3ccco3)cc2C1=Cc1cc(Cl)c(O)c(Cl)c1 [GW406108X] | 100
NS(=O)(=O)c1ccc(Nc2ncc(-c3ccccc3)o2)cc1 [GW572399X] | 100
COc1cc2ncn(-c3cc(O[C@H](C)c4ccccc4Cl)c(C(N)=O)s3)c2cc1OC [GSK237701A] | 88
Nc1ncnc2occ(-c3ccc(NC(=O)Nc4cc(C(F)(F)F)ccc4F)cc3)c12 [GW770249X] | 100
NS(=O)(=O)c1ccc(N/N=C2\C(=O)Nc3ccc(C(=O)NCCc4c[nH]cn4)cc32)cc1 [GW300660X] | 100
